In all, about 1,400 compounds went through this assay and fewer than 10 were called active. Not all results are given here. Values without a mark were called inactive.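 The calls were made as follows: active = fluorescence-lowering compounds whose fitted half-maximal concentration is at or below ten times the highest valid dose tested; inconclusive = flat curve at 30 to 70% inhibition, or poor fit; inactive = the rest.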
Target: Histone deacetylase 3 (Homo sapiens) (UniProt O15379)
Experiment: inhibition of human HDAC3 enzymatic activity – biochemical, fluorescence, cherry-picked samples, counter-screen for JMJD2C/GASC1 demethylase inhibitor project, dose response (AID 485318);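 also: enzyme preincubated with compound before substrate and trypsin were added; 0% = neutral control wells and -100% = SAHA positive control wells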
Details: recombinant HDAC3, fluorogenic peptide/trypsin coupled; series mostly up to 12 µM; activity change, negative = inhibition: at the top concentration

Chain of Histone deacetylase 3 (Homo sapiens) (O15379 whole entry, looked up): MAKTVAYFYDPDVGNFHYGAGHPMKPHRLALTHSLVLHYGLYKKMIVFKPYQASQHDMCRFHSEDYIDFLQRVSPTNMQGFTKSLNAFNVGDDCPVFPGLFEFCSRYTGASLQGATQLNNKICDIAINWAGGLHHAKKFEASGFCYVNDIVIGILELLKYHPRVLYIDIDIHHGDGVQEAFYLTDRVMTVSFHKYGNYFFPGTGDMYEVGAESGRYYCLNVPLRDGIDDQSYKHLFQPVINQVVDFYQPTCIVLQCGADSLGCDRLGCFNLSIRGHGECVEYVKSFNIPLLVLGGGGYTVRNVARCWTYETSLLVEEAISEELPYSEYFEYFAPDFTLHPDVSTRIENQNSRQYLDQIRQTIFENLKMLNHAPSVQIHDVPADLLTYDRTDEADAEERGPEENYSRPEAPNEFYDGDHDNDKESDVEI

Structure (SMILES)	activity change, negative = inhibition
C[C@H]1CN(CCc2ccccc2)C(=O)[C@@H]1CC(=O)NCc1ccccc1	-0.42%
COc1ccc(NC(=S)NNC(=O)c2ccc(S(=O)(=O)N3CCOCC3)cc2)cc1	0.24%
CN(c1ccc(OCC(=O)N2CCCCC2)cc1)S(=O)(=O)c1cccs1	-0.149%
Nc1c(Cl)ncnc1NCc1cccnc1	0.296%
CCC(C)C(NC(=O)OC(C)(C)C)C(=O)NC(C(=O)N1CCCC1C(N)=O)C(C)CC (centres undefined)	0.796%
COc1cc(OC)cc(C(=O)Nc2ccc(-n3cnnn3)c(C)c2)c1	-0.279%
N#CCCn1c(SCC(=O)N2CCN(S(=O)(=O)c3ccccc3)CC2)nc2ccccc21	0.508%
CCOC(=O)Nc1cc(C)c(Cl)cc1OC	1.18%
Cc1onc(-c2ccccc2)c1C(=O)Nc1c(C)n(C)n(-c2ccccc2)c1=O	0.51%
CS(=O)(=O)N(CC(=O)Nc1ccccc1C(=O)NCCc1ccccc1)c1ccc2c(c1)OCCO2	0.133%
CCOC(=O)c1[nH]c(C)c(/C(O)=C2\C(=O)C(=O)N(CCCN(CC)CC)C2c2cccnc2)c1C (centres undefined)	0.131%
COc1ccc(CCNC(=O)N2c3ccccc3Sc3ccccc32)cc1	1.25%
CCC(=O)Nc1ccc(NC(=O)CSc2nnnn2C(C)C)cc1	0.553%
C[C@@H]1CCCCCCCCC(=O)OCCN(C(=O)OC(C)(C)C)[C@H](C)CCCCCCCCC(=O)OCCN(C(=O)OC(C)(C)C)[C@H](C)CCCCCCCCC(=O)OCCN1C(=O)OC(C)(C)C	0.233%
Cc1ccc(S(=O)(=O)Nc2ccc3c(c2)CC(=O)N([C@H](C)CO)C[C@@H](C)[C@H](CN(C)S(=O)(=O)c2ccccc2)O3)cc1	1.04%
CCOc1ccc(CN(C)CC(=O)Nc2cc(C)c(C)cc2[N+](=O)[O-])cc1	-0.108%
COc1ccccc1OCCOCCn1cnc2ccccc2c1=O	-0.761%
O=[N+]([O-])c1cc(/C=N/Nc2nc3ccccc3[nH]2)c(O)cc1O	0.0861%
CC(=O)C[C@@H](O)CC(=O)[C@H]1OC(=O)[C@H](C)CCCCc2ccccc21	-0.548%
CC[C@]12c3[nH]c4ccccc4c3CCN1C(=O)C(CC(=O)NCCCOC)C[C@@H]2C(=O)N1CCN(C(=O)c2ccco2)CC1 (some centres undefined)	0.706%
CCOCCc1nnc(NC(=O)c2ccc(OC)c(OC)c2)s1	-1.23%
O=C1CCCc2c1nc(-c1ccccc1)n2O	0.0393%
COC(=O)[C@]1(Cc2ccccc2)N[C@H](CN(C)S(=O)(=O)c2ccc(F)cc2)[C@@H]2C(=O)N(Cc3ccccc3)C(=O)[C@@H]21	0.164%
COc1ccc(C2CC(c3cccs3)=NN2S(=O)(=O)c2ccc(C)cc2)cc1 (centres undefined)	0.501%
COc1ccc(/C=C/C(=O)NC(=S)NNC(=O)Cc2cccs2)cc1OC	-0.579%

Structure (SMILES)	activity change, negative = inhibition
Cc1ccc(N2CC(C(=O)Nc3ccc(N(C)C)cc3)CC2=O)cc1C (centres undefined)	0.359%
COc1ccc(NN=Nc2nc3c([nH]2)c(=O)n(C)c(=O)n3C)cc1	0.508%
O=C(Cc1sc(-c2ccccc2)nc1-c1ccccc1)Nc1ccccc1	-0.152%
CCc1ccc(NC(=O)CSc2nnc(CNC(=O)c3c(F)cccc3Cl)o2)cc1	0.0315%
O=C1CC2(CCN(C(=O)c3ccccc3Cl)CC2)Oc2ccccc21	0.607%
C[C@H]1CN([C@@H](C)CO)C(=O)Cc2cc(NS(=O)(=O)c3cccs3)ccc2O[C@H]1CN(C)S(=O)(=O)c1cn(C)cn1	-0.706%
CC(=O)Nc1ccc2c(c1)C(C)(C)C(C)N2C (centres undefined)	-1.19%
O=C(O)c1ccnc(C(=O)O)c1	-0.152%
COc1ccc(NC(=O)Nc2cccc3c2O[C@H](CN(C)C(=O)NC(C)C)[C@@H](C)CN([C@H](C)CO)C3=O)cc1	-0.142%
COc1ccc(NC(=S)NCCCn2ccnc2)cc1	-0.13%
CCOc1ccc(N=Cc2c(O)n(-c3cccc(C)n3)c(=O)c3ccccc23)cc1	0.766%
Cc1cccc(C)c1N1C(=O)c2cccc([N+](=O)[O-])c2C1=O	-0.27%
CCOC(=O)C1CCN(S(=O)(=O)c2cccc(-c3cn4cc(Cl)ccc4n3)c2)CC1	0.424%
CC(=O)c1c(C(C)=O)c(C)n(NC(=O)c2ccncc2)c1C	0.563%
CN1CCN(c2nc3ccccn3c(=O)c2/C=C(\C#N)S(=O)(=O)c2ccc(Cl)cc2)CC1	1.17%
O=C1CC(N2CCC(O)(c3ccc(Cl)cc3)CC2)C(=O)N1Cc1ccc(N2CCCC2=O)cc1 (centres undefined)	0.431%
CS(=O)(=O)c1ccccc1-c1nnc(NC(=O)c2ccc3ncsc3c2)o1	-1.47%
CN(C(=O)c1ccc(NC(=O)Cc2ccc(NC(=O)C3CCN(C(=O)C4CCC4)CC3)cc2)cc1)C1CC1	0.986%
CCS(=O)(=O)N1CCN(c2ccc([N+](=O)[O-])c(N3CCOCC3)c2)CC1	-0.0167%
O=C(CCN1C(=O)/C(=C/c2ccc(F)cc2)SC1=S)N[C@@H](CO)Cc1ccccc1	-0.0269%
c1ccc(-c2ccccc2OCCN2CCCC2)cc1	-0.955%
CSc1nc(N)nc2c1ncn2CC(=O)N[C@H](CO)Cc1c[nH]c2ccccc12	-0.258%
CCc1nn2c(N3CCOCC3)cc(C)nc2c1-c1ccc(F)cc1	0.143%
CSc1nc(N)nc2c1ncn2CC(=O)NCCNc1ccc([N+](=O)[O-])cn1	-0.105%
